Assay results: PubChem BioAssay (NCI)
This is part of a sample that, as a whole, favours compounds with a hit. Of some 79,000 tested, about 15% had one in any assay. No stated cut-off is given here; in the data, active means growth inhibition above about 70%; inactive means the rest.

What was measured:
[1] = NCI Yeast Anticancer Drug Screen. Data for the rad50 strain (AID 155);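 further: 0% = growth of vehicle-only cultures of the same strain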; conditions: S. cerevisiae rad50 strain growth inhibition; at 50.0 µM; stronger effect = higher value
Procedure, shortened: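 Readout: growth inhibition relative to vehicle-treated cultures. Compound exposure was carried out in a genetically defined yeast strain deficient in DNA damage repair.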

[2] = NCI Yeast Anticancer Drug Screen. Data for the mec2-1 strain (AID 157); conditions: S. cerevisiae mec2-1 strain, at 50.0 µM, stronger effect = higher value
Procedure, shortened: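 Each compound was tested on mec2-1 yeast, a strain altered in DNA damage repair or cell cycle control. Growth inhibition is reported relative to vehicle.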

[3] = NCI Yeast Anticancer Drug Screen. Data for the sgs1 mgt1 strain (AID 161);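 further: 0% = growth of cultures given vehicle only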; conditions: S. cerevisiae sgs1 mgt1 strain, at 50.0 µM, stronger effect = higher value
Procedure, shortened: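 Mutant yeast exposed to compound; growth scored against vehicle-only wells.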

[4] = NCI Yeast Anticancer Drug Screen. Data for the cln2 rad14 strain (AID 165);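 further: 0% = growth equal to vehicle treated cultures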; conditions: S. cerevisiae cln2 rad14 strain, at 50.0 µM, stronger effect = higher value
Procedure, shortened: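 Test compounds were added to cln2 rad14 yeast cultures; inhibition of growth was then determined by comparison with vehicle treatment.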

[5] = NCI Yeast Anticancer Drug Screen. Data for the bub3 strain (AID 167); conditions: S. cerevisiae bub3 mutant strain, at 50.0 µM, stronger effect = higher value
Procedure, shortened: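 Readout: yeast growth inhibition, expressed relative to vehicle-only wells. The test organism is a mutant strain from a panel with lesions in DNA repair or checkpoint genes.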

[6] = NCI Yeast Anticancer Drug Screen. Data for the mlh1 rad18 strain (AID 175); conditions: S. cerevisiae mlh1 rad18 strain growth inhibition; at 50.0 µM; stronger effect = higher value
Procedure, shortened: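 Inhibition values reflect reduced growth of mutant yeast versus vehicle-treated controls following compound exposure; the mutations affect DNA damage repair.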

Measured: growth inhibition

NC1=NCCN1
inactive: [1] 31.9% | [2] 11.3% | [3] 3.5% | [4] -1.85% | [5] 16.8% | [6] 24.3%

CC(=O)NC(Cc1ccc(OC(C)=O)c(OC(C)=O)c1)C(C)=O (stereo unspecified)
inactive: [1] -10.4% | [2] 9.7% | [3] -0.7% | [4] -8.3% | [5] -10.6% | [6] 6%

CCn1c2ccccc2c2c3ncc4cccn4c3ccc21
inactive: [1] 10.8% | [2] -6.95% | [3] 19.4% | [4] 14.4% | [5] 7.95% | [6] 27.8%

O=[N+]([O-])c1cccc(S(=O)(=O)SSS(=O)(=O)c2cccc([N+](=O)[O-])c2)c1
inactive: [1] 16.6% | [2] 18.1% | [3] 55.9% | [4] 20.8% | [5] 5.75% | [6] 28.2%

CN(C)C(=O)C1C2C=CC(CCC2)C1C(=O)N(C)C (stereo unspecified)
inactive: [1] 13.1% | [2] 15.6% | [3] 15.8% | [4] 13.7% | [5] 15.7% | [6] 14.1%

O=[N+]([O-])c1ccc(N/N=C2\CCC3CC23)c([N+](=O)[O-])c1 (stereo unspecified)
inactive: [1] 1% | [2] -15.2% | [3] -2.15% | [4] -1.35% | [5] -0.55% | [6] -21.9%

COc1c2occc2c(N)c2ccc(=O)oc12
inactive: [1] -5.95% | [2] -4.4% | [3] -8.2% | [4] -14.5% | [5] -1.55% | [6] -9.95%

COc1ccc2c(Cl)ccnc2c1OC
inactive: [1] 15.3% | [2] 6.1% | [3] 10.9% | [4] -15% | [5] 23.4% | [6] 21.8%

O=c1c2ccccc2on1CN1CCN(Cn2oc3ccccc3c2=O)CC1
inactive: [1] 3.6% | [2] -11.1% | [3] -8% | [4] -12.9% | [5] -12.1% | [6] 5.05%

Cc1cc2c(cc1C)[n+](=O)c(C(=O)CC(=O)C(=O)Nc1ccccc1C)c(C)n2[O-]
inactive: [1] 37% | [2] 46.5% | [3] 3.8% | [4] 30.4% | [5] 47.3% | [6] 9.3%

CC1CCCC(C(O)CC2CC(=O)NC(=O)C2)C1O (stereo unspecified)
inactive: [1] 17.4% | [2] -3.65% | [3] 3.5% | [4] -29.8% | [5] 1.7% | [6] 4.45%

Nc1cc2c(cc1[N+](=O)[O-])-c1cccc(F)c1C2
inactive: [1] 63.6% | [2] 7.65% | [3] 0.65% | [4] 10.8% | [5] -9.15% | [6] 33%

O=C1c2ccc(=O)[nH]c2C(=O)C2CC3=C(CCCC3)CC12 (stereo unspecified)
inactive: [1] 20.4% | [2] 24.6% | [3] 59.5% | [4] -71.1% | [5] 42.5% | [6] 44.5%

CC(=O)c1cccc(NC(=O)c2c(Br)c(Br)c(Br)c(Br)c2C(=O)O)c1
inactive: [1] -7.25% | [2] -12.6% | [3] 2.95% | [4] 0.2% | [5] -0.25% | [6] -3.1%

COC(=O)CC(CC(=O)OC)N1CC=CC1
inactive: [1] -12.9% | [2] 10.5% | [3] -5.95% | [4] -15.1% | [5] 5.35% | [6] 31.6%

O=C(O)/C(=C/c1ccccc1[N+](=O)[O-])c1cccs1
inactive: [1] 27.9% | [2] 2.25% | [3] 22.6% | [4] 21.1% | [5] -11.3% | [6] 8.9%

CCCCCCC(C)N1C(=O)c2ccccc2C1=O (stereo unspecified)
inactive: [1] 6.25% | [2] 6.75% | [3] 4.75% | [4] -39.1% | [5] 0.7% | [6] -8.4%

C1CCC2C3CCC(O3)C2C1 (stereo unspecified)
inactive: [1] -4.2% | [2] 1.05% | [3] 5.4% | [4] -33.7% | [5] -39.1% | [6] 2.35%

CCOC(OCC)c1ccccc1C
inactive: [1] 27.9% | [2] 9.3% | [3] 8.25% | [4] -36.5% | [5] 15.2% | [6] 20.4%

CC1(C)OC(=O)N=C1c1cccc(Cl)c1
inactive: [1] -12.3% | [2] -17.8% | [3] -15.9% | [4] -5.9% | [5] 4.25% | [6] -3.7%

CN(NC(=O)Nc1cccc2ccccc12)c1ccccc1
inactive: [1] -4.7% | [2] -16.2% | [3] 14.7% | [4] -63.8% | [5] 1.65% | [6] -6.85%

CCOc1ccc2nc(SCCl)sc2c1
inactive: [1] 6.1% | [2] -2.7% | [3] 7.65% | [4] -14.9% | [5] -35.1% | [6] 2.8%

CSc1nc2c(nc(N)n2C2OC(CO)C(O)C(O)C2O)c(=O)n1C (stereo unspecified)
inactive: [1] 3.1% | [2] 20% | [3] 26.3% | [4] 33.9% | [5] 11.2% | [6] 39.4%

O=C(Nc1ccc(Cc2ccc(NC(=O)Nc3nc4ccccc4s3)cc2)cc1)Nc1nc2ccccc2s1
inactive: [1] -5.15% | [2] -17.4% | [3] -2.25% | [4] 19.2% | [5] 21.6% | [6] -4.5%

CC(=O)OC1CCC2(C)C(CCC3C2CCC2(C)C(C(C)=O)CCC32)C1 (stereo unspecified)
inactive: [1] 4.25% | [2] -9.05% | [3] 2.35% | [4] -11.9% | [5] 10.4% | [6] 14.9%

NC(CSS(=O)(=O)c1ccccc1)C(=O)O (stereo unspecified)
inactive: [1] 4% | [2] -37.5% | [3] -0.75% | [4] 0.5% | [5] -10.6% | [6] 0.3%

O=C(c1ccc(-c2ccccc2)cc1)N(C(=O)c1cc(N2CCOCC2)ccn1)c1ccc([N+](=O)[O-])cc1
inactive: [1] 43% | [2] 17.8% | [3] 45.8% | [4] 22.9% | [5] -5.6% | [6] 8.6%

CC1CC(C)OC(C)(c2ccccc2)O1 (stereo unspecified)
inactive: [1] 21.4% | [2] -6% | [3] -0.9% | [4] -33.1% | [5] -18.5% | [6] 8.6%

CNCc1ccccc1
inactive: [1] -1.25% | [2] -2.8% | [3] -21% | [4] -23% | [5] -19.8% | [6] -3.4%

CC(=O)OC1CCC2(C)C(=CCC3C2CCC2(C)C(C(C)C(=O)O)CCC32)C1 (stereo unspecified)
inactive: [1] 15.7% | [2] -32.8% | [3] -21.4% | [4] -10.2% | [5] -31.1% | [6] 13%

C=CC(C)C1C(C)C(Cl)CC(Cl)C1OC(=O)c1ccccc1 (stereo unspecified)
inactive: [1] 14.1% | [2] -0.65% | [3] 10.7% | [4] -2.3% | [5] 17.8% | [6] -11.3%

O=c1[nH]c2cc(Cl)ccc2nc1/C=C(\O)c1ccc(O)cc1
inactive: [1] 31% | [2] 2.25% | [3] 0.2% | [4] 7.05% | [5] -20% | [6] 13.7%

CC1(C)CC(=NNC(N)=S)CC(C)(C)N1
inactive: [1] 1.3% | [2] -7.2% | [3] 14.3% | [4] -51.9% | [5] -16.2% | [6] -0.95%

NNC(=O)CCC(=O)Nc1ccc(Cl)cc1Cl
inactive: [1] -19.9% | [2] 0.65% | [3] -8.25% | [4] 26.9% | [5] 5.1% | [6] 30.9%

CCCC(C)C1(CCC)C(=O)N=C(N)N=C1N (stereo unspecified)
inactive: [1] 3.8% | [2] 7.75% | [3] -3.9% | [4] 12.4% | [5] -2.8% | [6] -10.5%

Cc1onc(-c2ccccc2)c1C(=O)N1CCCN2C(=O)c3ccccc3C21 (stereo unspecified)
inactive: [1] -0.3% | [2] -11.1% | [3] 15.8% | [4] 2% | [5] 22.3% | [6] 15.8%

Cc1ccc([N+](=O)[O-])cc1N1CCNC1=O
inactive: [1] 8.05% | [2] -17.2% | [3] -12.2% | [4] -62.7% | [5] 9% | [6] -21.9%

COC(OC)C1(c2ccccc2)NC(=O)N(Cc2ccccc2)C1=O (stereo unspecified)
inactive: [1] 3.1% | [2] -10% | [3] -1.3% | [4] -49.5% | [5] 2.85% | [6] -9.65%

CC(C(=O)O)C1(O)CCCCC1 (stereo unspecified)
inactive: [1] 0.6% | [2] -13.9% | [3] -8.4% | [4] -25.4% | [5] 13.7% | [6] -8.4%

CCOC(=O)/C(C#N)=C/c1c[nH]c2ccccc12
inactive: [1] 19.6% | [2] 6.05% | [3] 3.5% | [4] 23.8% | [5] 19.3% | [6] 31.4%

Nn1c(C23CC4CC(CC(C4)C2)C3)n[nH]c1=S
inactive: [1] 4.35% | [2] 5.65% | [3] 36.1% | [4] -6.85% | [5] 16.6% | [6] 28.1%
